This note sets out measurements from PubChem BioAssay (NCI).

Compounds without any hit were thinned out: in the full panel of roughly 83,000, 20% have a hit.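 Interpretation: 100, growth as untreated; towards 0, rising growth inhibition; 0, no net growth; 0 to -100, cell death. Compounds scoring below 10 were considered active.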 Values without a mark were called inactive. The source made the active and inactive calls.

The experiment deals with MDA-MB-468 breast. Put plainly: NCI-60 one-dose screen, 48 h (100 = growth as untreated, 0 = no growth, -100 = all killed). Conditions: 10 µM unless noted.
For `O=C(c1ccccc1)C(c1c[nH]c2ccccc12)c1c[nH]c2ccccc12`, the growth is 57.8%.
With `CC1(C)CC[C@]2(C(=O)Nc3ccc(Br)cc3)CC[C@]3(C)C(=CCC4[C@@]5(C)C[C@@H](O)[C@H](O)[C@@](C)(CO)C5CC[C@]43C)C2C1` (stereo partly specified) the figure was -3.95% (active).
Under `CC(/C=C1\SC(=S)N(CCCC(=O)NC(CC(C)C)C(=O)O)C1=O)=C\c1ccccc1` (stereo unspecified) stands 86.7%; under `Cn1cc(-c2cc(N)n3nc(-c4cn(C)c5ccccc45)cc3n2)c2cc(Br)ccc21`, -24.9% (active).
With `Cc1ccc(NCC(=O)Cn2cc(COc3ccc(C=Nc4cnc5ccccc5c4)cc3)nn2)cc1` the figure was 100%; with `Cc1ccc([C@H]2C(C(=O)c3ccc(Cl)cc3)C3(N[C@@H]2c2ccccc2)C(=O)Nc2ccc(Cl)cc23)cc1` (stereo partly specified), 47.9%.
Take `Cc1cc2nc3c4ccccc4n(CCNCCN(C)C)c3nc2cc1C`: the growth was -54.4% (active).
With `Cc1ccccc1[C@H]1C(C(=O)c2ccc(Cl)cc2)C2(N[C@@H]1c1ccccc1)C(=O)Nc1ccc(Br)cc12` (stereo partly specified) the figure was -26.1% (active); with `CC(C)c1sc(NC(=O)c2cc(NC(=O)c3cc(NC(=O)c4cscn4)cn3C)cn2C)nc1C(=O)NCCCN(C)C`, -62.7% (active); with `CC(=O)OC[C@@]1(C)C2CC[C@]3(C)C(CC=C4C5CC(C)(C)CC[C@]5(C(=O)Nc5ccc(C)cc5)CC[C@]43C)[C@@]2(C)C[C@@H](OC(C)=O)[C@@H]1OC(C)=O` (stereo partly specified), 8.22% (active).
Under `O=C1CC(Sc2n[nH]c(-c3ccncc3)n2)C(=O)N1c1ccc(Br)cc1` (stereo unspecified) stands 99.3%.
With `COc1cc2c3c(n(CCCN4CCC[C@@H]4CO)c(=O)c2cc1OC)-c1cc2c(cc1C3=O)OCO2` the figure was -92.4% (active).
Turning to `C=C1CCC2C3(C)COC(c4ccc(F)cc4)OC3CCC2(C)C1C/C=C1/C(=O)OCC1O` (stereo unspecified), the growth is -50.5% (active).
With `Cc1sc(C(NC(=O)OCCn2c([N+](=O)[O-])cnc2C)C(F)(F)Cl)nc1-c1ccc(OC(F)(F)F)cc1` (stereo unspecified) the figure was -93.4% (active); with `CC1[C@H]2[C@H](C[C@H]3[C@@H]4CC=C5c6sc(Nc7ccccc7F)nc6CC[C@]5(C)[C@H]4CC[C@@]32C)O[C@]12CC[C@@H](C)CO2` (stereo partly specified), -63.1% (active); with `O=C(c1ccccc1)c1ccc2nc(-c3cccc(Cl)c3)[nH]c2c1`, 105%.
Turning to `OCNc1ccc(-n2cnc3cc(-c4ccc(O)cc4)ccc32)cc1C(F)(F)F`, the growth was 27.7%.
Under `CCOC(=O)C(N=Nc1ccc(S(=O)(=O)N=C(N)N)cc1)C(C)=O` (stereo unspecified) stands 92.9%; under `CCOC(=O)/C=C/c1cccc2c1C(=O)NC(C)(c1cc3cc(Cl)ccc3oc1=O)N2` (stereo unspecified), 3.88% (active).
With `C#CCOc1cc(N(CC)CC)ccc1C(C(=O)NC(C)(C)C)N(C(=O)C1CCc2cc(F)ccc2O1)c1ccc(Br)cc1` (stereo unspecified) the figure was 61.2%; with `CCCCCCCCc1ccc(C(=O)Nc2ccc(C)cc2C(=O)O)cc1C`, 92.8%; with `C#CCOc1cc(N(CC)CC)ccc1C(C(=O)NC(C)(C)C)N(C(=O)C1CCc2cc(F)ccc2O1)c1ccc(F)c(Cl)c1` (stereo unspecified), 37.6%.
Under `CCOC(=O)C1=C(N)N(c2ccccc2)C2=C(C(=O)CC(C)(C)C2)C1c1ccc([N+](=O)[O-])cc1` (stereo unspecified) stands 96.1%.
Turning to `C=C1CC[C@@H]2[C@]3(C)COC(c4ccccc4)O[C@@H]3CC[C@@]2(C)[C@@H]1C/C=C1/C(=O)OCC1OC(C)=O` (stereo partly specified), the growth is -89.8% (active).
`C#C[C@]1(O)CC[C@H]2[C@@H]3CC=C4c5sc(-c6ccc([N+](=O)[O-])cc6)nc5CC[C@]4(C)[C@H]3CC[C@@]21C`: the growth was -17.8% (active).
Under `CN1CCN(/C(=N\c2sc(-c3ccccc3)nc2-c2ccccc2)c2ccccc2)CC1` stands 71.6%.
With `N=C1N=C(SCc2nc3ccccc3[nH]2)NC(=O)/C1=C/c1ccc(Cl)cc1` the figure was 116%.
Under `C/C(=N\N=C1/C(=O)Nc2ccc(Cl)cc21)c1ccc2c(c1)Nc1ccccc1S2` stands 2.73% (active).
Turning to `Cc1cccc(NC(=O)CN2CCN(c3ncnc4c3cnn4-c3ccccc3)CC2)c1`, the growth is 89.2%.
With `CN(C)CCOc1ccc(C(=O)C2[C@H](c3ccc(Cl)cc3)[C@@H](c3ccccc3)NC23C(=O)Nc2ccccc23)cc1` (stereo partly specified) the figure was -26% (active); with `COc1ccc2[nH]cc(-c3nnc(N)nc3-c3cn(C)c4ncc(Br)cc34)c2c1`, 42.9%.
